Inconclusive results are not listed. Where a call stands in place of a potency, no number is given. Activity calls are given as the source filed them. The call rests on the fitted dose curve; in most records, active means well fitted activation curve with a large enough effect in the repeat runs; inconclusive means weak or mixed curves; inactive means no such curve, though single readings can be large or run the other way.
assay: qHTS assay for small molecules that induce genotoxicity in human embryonic kidney cells expressing luciferase-tagged ATAD5 (AID 651632); settings: HEK293T ATAD5-luciferase induction, 16 h; series mostly up to 83.3 µM; further: nearly all actives have a fitted effect of over 15% in size
Description: U.S. Tox21 Program National Center for Advancing Translational Sciences [NCATS] NIH Chemical Genomics Center [NCGC] U.S. Environmental Protection Agency [EPA] National Institutes of Environmental Health Sciences [NIEHS] National Toxicology Program [NTP] U.S. Food and Drug Administration [FDA] Tox21 Assay Overview: As cancer cells divide rapidly and during every cell division they need to duplicate their genome by DNA replication. The failure to do so results in the cancer cell death. Based on this concept, many chemotherapeutic agents were developed but have limitations such as low efficacy and severe side effects etc. A new cell based assay was developed to find the compounds that effectively block DNA replication either by directly damaging DNA or by inhibiting other cellular mechanisms. Enhanced Level of Genome Instability Gene 1 (ELG1; human ATAD5) protein levels increase in response to various types of DNA damage. Using a luciferase reporter-gene tagged with ATAD5, a cell-based assay [developed by Kyungjae Myung, NHGRI, NIH] was used to measure the induction of ATAD5 in human embryonic kidney cells (HEK293T). So, increase in luciferase activity can be used to identify the compounds that cause genetic stress.
Tox21 Assay Protocol Summary: For genotoxicity screening, 2,000 cells in 5 uL/well were dispensed into white, solid-bottom 1536-well plates using a Multidrop Combi (Thermo Scientific) dispenser. Following transfer of 23 nL compound or DMSO vehicle by a pin tool, the plates were incubated 16 hr at 37C and 5% CO2. 5 ul Amplite (AAT Bioquest, Inc.) was then added to each plate and following 30 min incubation at room temperature, luciferase activity was quantified on a ViewLux CCD-based plate reader.
Potency means the concentration at half of the fitted maximal effect.

Row | SMILES | Potency
1 | CC1(C)COP(Oc2ccccc2)OC1 | inactive
2 | C=C(C)CN(CC)c1c([N+](=O)[O-])cc(C(F)(F)F)cc1[N+](=O)[O-] | inactive
3 | O=C(O)c1cccc(Cl)c1 | inactive
4 | CC(C)CP(=S)(S)CC(C)C | inactive
5 | CCOP(=O)(OCC)OP(=O)(OCC)OCC | inactive
6 | CCc1cc2c(s1)-n1c(C)nnc1CN=C2c1ccccc1Cl | 26.6 µM (active)
7 | COc1cc(OC)nc(NC(=O)NS(=O)(=O)c2ncccc2C(=O)N(C)C)n1 | inactive
8 | CCCSP(=O)(OCC)Oc1ccc(Br)cc1Cl (stereo not given) | inactive
9 | CCOC(=O)CP(=O)(OCC)OCC | inactive
10 | c1cc2c(c(N3CCNCC3)c1)OCCO2 | inactive
11 | C=CC1CC=CCC1 (stereo not given) | inactive
12 | O=c1oc2ccccc2c(O)c1C1CCCc2ccccc21 (stereo not given) | inactive
13 | O=CNC(N1CCN(C(NC=O)C(Cl)(Cl)Cl)CC1)C(Cl)(Cl)Cl (stereo not given) | inactive
14 | CCNc1nc(NC(C)C)nc(OC)n1 | inactive
15 | CN(N=O)C(N)=O | inactive
16 | NC1=NC(=O)C(c2ccccc2)O1 (stereo not given) | inactive
17 | CCCCP(CCCC)CCCC | inactive
18 | C[N+](=O)[O-] | inactive
19 | O=[N+]([O-])c1ccc2c3c(cccc13)CC2 | inactive
20 | CCS(=O)(=O)C(C)(C)S(=O)(=O)CC | inactive

Row | SMILES | Potency
21 | COc1cc(OC)nc(Sc2cccc(Cl)c2C(=O)O)n1 | inactive
22 | ClCC(Cl)Cl | inactive
23 | CC(Cl)(Cl)[N+](=O)[O-] | inactive
24 | COc1cccc2c1cc([N+](=O)[O-])c1c(C(=O)O)cc3c(c12)OCO3 | inactive
25 | Nc1c(Br)cc([N+](=O)[O-])cc1[N+](=O)[O-] | inactive
26 | CC1(C(=O)Nc2ccc(O)c(Cl)c2Cl)CCCCC1 | inactive
27 | OC(Cn1cncn1)(c1ccc(F)cc1)c1ccccc1F (stereo not given) | inactive
28 | COc1ccc2c(c1OC)CN1CCc3cc4c(cc3C1C2)OCO4 (stereo not given) | inactive
29 | CC(=O)Nc1cc([As](=O)(O)O)ccc1O | inactive
30 | CCOC(=O)N(C)C(=O)CSP(=S)(OCC)OCC | inactive
31 | CCOP(=S)(OCC)Oc1ncn(-c2ccccc2)n1 | inactive
32 | CSc1ccc(C(=O)C(C)(C)N2CCOCC2)cc1 | inactive
33 | O=C(Oc1ccc(Br)cc1)N1CCN2CCC1CC2 | inactive
34 | Nc1ccccc1Cl | inactive
35 | COC(=O)c1c(C(F)F)nc(C(F)(F)F)c(C2=NCCS2)c1CC(C)C | inactive
36 | O=NN1CCN(N=O)CC1 | inactive
37 | CCCCOC(=O)c1ccccc1N | inactive
38 | O=C1OC(c2ccc(O)c(S(=O)(=O)O)c2)(c2ccc(O)c(S(=O)(=O)O)c2)c2c(Br)c(Br)c(Br)c(Br)c21 | inactive
39 | COC(C)(C)C | inactive
40 | COc1cc(OC)nc(NC(=O)NS(=O)(=O)c2ncccc2OCC(F)(F)F)n1 | inactive

— PubChem BioAssay (Tox21)
